Rows were chosen to be rich in hits. Some 11% of all compounds tested hit in one or more screens of this group.
PNC assembly inh = blocks assembly of the perinucleolar compartment. PC3M PTB-GFP, PNC prevalence imaging, 16 h; active compounds read low. activity change (PNC), negative = inhibition, % at 10 µM. 140,000 compounds, 3.1% hits. AID 2417;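 active = readout at or below -70, meaning at least 70% loss of cells showing the perinucleolar compartment, a nuclear body marking cancer cells; inconclusive = readout between -30 and a set limit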;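 also: plate controls were DMSO wells for no effect and camptothecin positive control wells for full effect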
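PC3M cells stably expressing PTB-GFP, 750–1000 cells/well, treated 16 h at 37 °C with compound (23 nl of library stock), in duplicate. After paraformaldehyde fixation and Hoechst stain, imaged at 20x; PNC prevalence scored by image analysis.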
HPGD inh = blocks human HPGD enzyme activity | P15428 | purified HPGD, NADH fluorescence kinetic, PGE2 substrate | Potency, µM, for the others: top-dose activity change, negative = inhibition, hits mostly inhibitors | 150,000 compounds, 4.3% hits | AID 894; also: potency is read from the fitted curve at half-maximal effect
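NADH formation kinetics: reaction with 30 uM PGE2 and 1 mM NAD+ (final), 20 nM enzyme, Tris-HCl pH 8 with Tween 20, after 15 min compound preincubation at room temperature. Fluorescence change, last versus first of five reads.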
IMPase inh = IMPase inhibition in cells; P97697; CHO-M1 cells, IP1 accumulation, HTRF TR-FRET ratio; inhibition (IP1 accumulation), % at 46.1 µM; 120,000 tested, under 10 active; AID 901; active = well fitted curve in the direction sought with a large enough effect in the signal ratio, not every such curve was filed as active; inconclusive = small, poorly fitted or top-dose-only effect, or a change in a side signal; inactive = no such curve, though single readings can be large or run the other way; the % refers to the signal ratio;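 also: cells stimulated with carbachol in lithium chloride buffer; plate controls were DMSO basal wells for no effect and reference inhibitor wells for full effect; higher means more IMPase inhibition seen as more IP1 and lower FRET ratio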
Target sequence (P97697 whole entry, looked up): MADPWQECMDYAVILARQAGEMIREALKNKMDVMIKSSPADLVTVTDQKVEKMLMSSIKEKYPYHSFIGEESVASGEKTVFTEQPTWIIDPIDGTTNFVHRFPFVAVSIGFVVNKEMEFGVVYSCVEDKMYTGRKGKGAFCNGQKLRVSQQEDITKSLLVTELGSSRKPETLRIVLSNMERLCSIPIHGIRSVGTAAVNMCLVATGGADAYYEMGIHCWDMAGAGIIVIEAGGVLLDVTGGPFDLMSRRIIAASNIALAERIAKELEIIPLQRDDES
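The IP-One HTRF competitive assay in carbachol-stimulated CHO-M1 cells quantifies cellular IP1. Compounds spanned up to 46 uM final, and activity is expressed as AC50 from concentration-response fits of the ratio and donor data.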
NPSR antagonist = antagonists of human neuropeptide S receptor cAMP signaling | CHO-NPSR cells, cAMP TR-FRET, antagonist mode | Potency, µM (highest dose often 38.3 µM), inactives show at the highest dose activity change, negative = inhibition, hits mostly inhibitors | 220,000 compounds, 1% hits; active = well fitted curve in the direction sought with a large enough effect; inconclusive = small, poorly fitted or top-dose-only effect, or another doubt; inactive = no such curve, though single readings can be large; an effect the other way counts as inactive or inconclusive; also: potency is read from the fitted curve at half-maximal effect; nearly all actives have a fitted effect of over 50% in size
Target sequence (Q6W5P4 whole entry, looked up): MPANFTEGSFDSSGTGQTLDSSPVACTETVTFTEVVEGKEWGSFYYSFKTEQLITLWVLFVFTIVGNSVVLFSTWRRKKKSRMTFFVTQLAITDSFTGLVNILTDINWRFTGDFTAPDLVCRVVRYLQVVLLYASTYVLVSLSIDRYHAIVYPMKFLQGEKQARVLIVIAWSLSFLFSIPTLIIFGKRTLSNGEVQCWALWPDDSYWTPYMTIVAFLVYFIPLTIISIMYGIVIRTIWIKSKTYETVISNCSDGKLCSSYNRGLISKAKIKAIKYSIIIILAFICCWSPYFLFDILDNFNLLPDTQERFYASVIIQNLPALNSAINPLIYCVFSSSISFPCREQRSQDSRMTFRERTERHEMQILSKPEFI
IMPase Li inh = cell-permeable IMPase inhibitors with lithium potentiation. 210,000 compounds, 0.35% hits. Potency, µM (highest dose often 59.4 µM), without a hit: at the top dose activity, negative = IMPase inhibition, hits mostly inhibitors. CHO-M1 cells, IP1 TR-FRET (IP-One), carbachol + lithium. AID 1457; active = well fitted curve in the direction sought with a large enough effect; inconclusive = small, poorly fitted or top-dose-only effect, or another doubt; inactive = no such curve, though single readings can be large; an effect the other way counts as inactive or inconclusive;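 also: IP1 builds up when IMPase is blocked and the TR-FRET signal falls; potency is read from the fitted curve at half-maximal effect; plate controls were basal vehicle for no effect and high inhibitor control for full effect; nearly all actives have a fitted effect of over 50% in size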
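Concentration–response in CHO-M1 cells, lithium-potentiated; 30 min at 37C. IP1 detected by competitive TR-FRET after 10 min lysis at RT. Hill-fitted AC50.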
ALDH1A1 inh = ALDH1A1 (human) enzyme inhibition; P00352; Purified ALDH1A1, NADH fluorescence, propionaldehyde substrate; Potency, µM (doses to about 75.3 µM), inactives show top-dose activity, negative = inhibition, usual class: inhibitors; 220,000 compounds, 7.3% hits; AID 1030;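 also: potency is read from the fitted curve at half-maximal effect; plate controls were no enzyme wells and a reference inhibitor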
* hit, by the source's call; ? = inconclusive; · = no result given; ! = repeats disagree; [ ] = remark or other dose. Unless noted, calls follow the shape of the dose curve; as a rule, active = well fitted inhibition curve with a large enough effect (not every such curve was filed as active); inconclusive = small, poorly fitted or top-dose-only effect, or another doubt; inactive = no such curve, though single readings can be large or run the other way. Unless noted, % is scaled to controls: 0 for no effect and ±100 for the full control effect.

SMILES	PNC assembly inh	HPGD inh	IMPase inh	NPSR antagonist	IMPase Li inh	ALDH1A1 inh
CCCCNC(C(=O)Nc1ccc(Cl)c([N+](=O)[O-])c1)c1ccccc1 (stereo not drawn)	54.3	-3.3%	6.3	-50.7%	3.6%	5.01µM*
CCn1nnnc1SCC(=O)N1c2ccccc2Sc2ccccc21	-0.1	-6.0%	15.2	-21.7%[46.1 µM]	17.1%	12.6µM*
CCc1ccc(/C=N/NC(=O)c2cc(C3CC3)nc3ccccc23)s1	?	-3.5%	2.1	-0.9%[46.1 µM]	23.9%[38.3 µM]	-0.8%
O=C(Cn1cc(C(=O)c2cccs2)c2ccccc21)NCC1CCCO1 (stereo not drawn)	-12.9	-1.3%	-27.9	1.5%[46.1 µM]	?	-12.3%
CC(C)(C)C(=O)NC(=S)Nc1sc2c(c1C(N)=O)CCC2	·	·	·	-14.4%	0.8%	2µM*
CCOC(=O)c1cc(-c2ccncc2)nc2c1c(C)nn2-c1ccccn1	-100.0*	-10.2%	15.1	-6.5%[46.1 µM]	18.7%[38.3 µM]	?
COc1ccc(-c2nc(NC(=O)c3ccc(OCC(=O)N4CCOCC4)c(OC)c3)sc2C)cc1	35.1	-20.6%	·	-8.6%	7.7%	?
CN(C(=O)Cc1c(C(=O)O)n(C)c2ccccc12)c1ccc(F)cc1	·	·	·	11.6%	3.3%	2.0%
CCOC(=O)C(Sc1ncnc2c1sc1nc(N3CCOCC3)c3c(c12)CCCC3)c1ccccc1 (stereo not drawn)	-6.0	?	10.9	-4.8%[46.1 µM]	-13.0%[38.3 µM]	3.4%
CC(=O)c1c(C)[nH]c(C(=O)NCc2ccccn2)c1C	23.5	-5.9%	-1.4	-3.6%[46.1 µM]	-3.9%[38.3 µM]	2.9%
O=C(O)c1cccc(-n2cccc2/C=C2/NC(=O)N(c3ccc(Cl)cc3)C2=O)c1	·	·	·	-38.4%	5.4%	-15.4%
O=C(c1ccc(S(=O)(=O)Cc2cc(F)ccc2F)c([N+](=O)[O-])c1)N1CCCC1	·	·	·	2.5%	-11.9%	8.91µM*
O=C(N/N=C/c1c(O)n(-c2ccccc2Cl)c(=O)c2ccccc12)c1cccnc1	·	·	·	-10.4%	15.8%	14.1µM*
CCN1CCN(C(=O)/C(C#N)=C/c2ccc(OC(F)F)cc2)CC1	·	·	·	20.2%	-6.1%	1.3%
Cc1cc(=O)oc2c(CN3CCN(C)CC3)c(O)c(Cl)cc12	?	?	?	2.9%[46.1 µM]	12.6µM*	?
O=C(c1csnn1)N1CCC[C@@]2(CCN(c3ccccc3)C2)C1	·	-1.0%	·	·	6.5%	?
O=C(Nc1ccccc1C(=O)O)c1ccc(Br)o1	-16.6	?	2.2	-3.4%[46.1 µM]	-9.3%[38.3 µM]	3.98µM*
COc1ccc(CNC(=O)c2csc(Cc3ccc(OC)cc3)n2)cc1	30.1	-6.5%	-2.9	-7.5%[46.1 µM]	-12.0%[38.3 µM]	-2.4%
CCC1Oc2ccccc2N(CC(=O)Nc2ccc3c(c2)OCCO3)C1=O (stereo not drawn)	-94.1*	-4.0%	-15.3[1.84 µM]	1.6%[46.1 µM]	0.4%	5.9%
O=C(O)C1CCCN1S(=O)(=O)c1ccccc1 (stereo not drawn)	-23.3	-3.8%	-14.0	3.9%[46.1 µM]	1.9%	0.7%
O=C(c1ccc2c(c1)OCO2)N1CCCC1	-14.8	?	-1.3	-5.8%[46.1 µM]	-12.6%[38.3 µM]	?
OCCN1CCN(c2nc(NCc3ccco3)c3ccccc3n2)CC1	-88.0*	-18.1%	?	23.1%[46.1 µM]	5.3%	?
NC(=S)N/N=C/c1ccccc1[N+](=O)[O-]	·	·	·	-9.5%	-3.8%	22.4µM*
COc1ccc2nc(NC(=O)Cc3cccs3)sc2c1	?	-8.0%	-0.3	-11.9%[46.1 µM]	25.6%[38.3 µM]	-7.0%
CCCCCCOc1ccc(C(CC(=O)O)C(N)=O)cc1 (stereo not drawn)	-103.7*	-7.7%	-11.5	-7.2%[46.1 µM]	-7.6%[38.3 µM]	2.3%
SMILES	PNC assembly inh	HPGD inh	IMPase inh	NPSR antagonist	IMPase Li inh	ALDH1A1 inh
Cc1ccc(C(=O)c2c(C)oc3c2C(=O)C(=O)c2ccccc2-3)cc1	?	20µM*	14.5	-28.8%[46.1 µM]	15.8%[38.3 µM]	20µM*
c1ccc2oc(C3=NNC(=NC4CC4)SC3)cc2c1	83.4	?	·	-14.8%	-1.6%	28.2µM*
COc1ccc(N2CCN(C(=O)c3oc4ccccc4c3C)CC2)cc1	·	·	·	-15.5%	12.5%	-17.0%
CC(=O)NCc1ccc(C(=O)O)cc1	·	·	·	10.4%	·	·
O=C(CN1CCN(Cc2ccccc2)CC1)NCCNc1ccc([N+](=O)[O-])cn1	·	·	·	0.5%	12.2%	9.46µM*
COC(=O)C(C)N(C(=O)c1cccc(Cl)c1)c1c(C)cccc1C (stereo not drawn)	-92.4*	-8.5%	7.2	?	49.1%[38.3 µM]	?
CCOC(=O)Cc1csc(NC(=O)Nc2ccc(C)cc2)n1	·	·	·	-1.9%	·	·
CCn1c(SCC(=O)N2CCN(c3ccccc3)CC2)nc2c(c1=O)SC(C)C2 (stereo not drawn)	-25.4	-28.5%	1.8	-17.0%[46.1 µM]	-2.5%	2.24µM*
O=S(=O)(NCCc1ccc2c(c1)OCCO2)c1cccs1	-81.3*	-12.7%	16.7	0.7%[46.1 µM]	-9.0%	-8.0%
CN(C)C(=O)CNC(=O)C1CCCCC1	11.1	0.2%	2.8	-1.1%[46.1 µM]	-15.9%[38.3 µM]	12.1%
Cc1ccc(NC(=O)c2ccc(-c3nn(C)c(=O)c4ccccc34)cc2)c(C)c1	19.8	12.6µM*	16.6	?	9.4%[38.3 µM]	8.91µM*
